NTR1 ag = agonists of human NTR1, primary screen, imaging, U2OS cells, beta-arrestin-GFP, high content; Neurotensin receptor type 1 (Homo sapiens), P30989; NTR1-U2OS beta-arrestin-GFP spot imaging, agonist mode; activation, % at 20 µM; hit rate 0.17% among 330,000; AID 493036, 2011;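 active = activation at or above 40% of the spot to cytoplasm intensity ratio, with at least 20 cells analyzed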;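 also: 0% = DMSO without peptide and 100% = 100 nM NTR1 peptide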
ABHD5-PLIN5 inh = ABHD5-PLIN5 interaction inhibitors, primary screen, cell lysate, split luciferase complementation, luminescence. Perilipin-5 (Homo sapiens) + 1-acylglycerol-3-phosphate O-acyltransferase ABHD5 (Homo …. Split G. princeps luciferase complementation, 4 h. inhibition, % at 4 µM. hit rate 0.78% among 360,000. AID 602281, 2012;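 active = inhibition above the mean inhibition across every tested compound plus 3 SD, cut at about 22% in these data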;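 also: 0% = DMSO only wells and the 100% control is not disclosed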
B2AR ag = beta2AR agonists driving receptor internalization, primary screen, cell-based, FAP fluorogen, flow cytometry; Beta-2 adrenergic receptor (Homo sapiens), P07550; Am2.2-beta2AR cells; hit rate 0.43% among 340,000; response, % (no concentration beside the values);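 active = response above a set limit, near 3 SD of response in nonfluorescent compounds, cut at about 42% in these data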
Exocytosis inh = LAMP-1 surface exposure blockers, TALL-104 cells – cell-based, flow cytometry, MLPCN library, primary screen | TALL-104 LAMP-1 surface exposure; cells stimulated with thapsigargin and PMA | AID 651702, 2012 | inhibition, % at 10 µM | hit rate 0.66% among 360,000;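 active = inhibition above about 55%, limit read from the data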
HTR2A ag = mouse Htr2a agonists via beta-arrestin recruitment, primary screen, cell-based, luminescence | 5-hydroxytryptamine receptor 2A (Mus musculus), P35363 | CHO-K1 mHTR2A beta-arrestin complementation; percent of 30 µM serotonin response | activation, % at 7.6 µM | hit rate 0.66% among 360,000 | AID 624169, 2012;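 active = activation above a run cutoff, the mean activation of all tested compounds plus 3 SD, cut at about 14% in these data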;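 also: 0% = plate median of compound wells and 100% = 30 µM serotonin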
Beta2AR ag CP1 = beta2AR agonists via receptor internalization, confirmation, cell-based, FAP fluorogen, flow cytometry, single point, cherry pick 1; shares compounds with B2AR ag; Am2.2-beta2AR cells, FAP surface receptor; stronger effect = lower value; percent response (surface receptor), % at 10 µM; hit rate 25% among 1,100;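 active = surface receptor percent response at or below 58%, roughly 3 SD from nonfluorescent compounds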
B2AR FAP counter = flagged in Am2.2 fluorescence counterscreen for beta-2AR agonists | shares compounds with B2AR ag | calls only at 10 µM | Am2.2 cells, FAP fluorogen flow cytometry; stronger effect = lower value | 1,100 tested, under 10 active;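 active = percent response below a set limit in fluorescence channel 1 and below 50% in channel 8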
ABHD5-PLIN5 conf = ABHD5-PLIN5 interaction inhibitors, confirmation, biochemical, luminescence; shares compounds with ABHD5-PLIN5 inh; inhibition, % at 4 µM; hit rate 67% among 2,200; AID 651612, 2012; in the data active = inhibition above about 23%;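 also: 0% = DMSO vehicle wells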
HNF4 split-luc = HNF4 dimerization inhibitors, counter-screen for ABHD5-PLIN5 interaction inhibitor project, biochemical, split-luciferase complementation, luminescence; shares compounds with ABHD5-PLIN5 inh; inhibition, % at 4 µM; hit rate 77% among 2,200; AID 651674, 2012;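 active = mean inhibition across replicate wells exceeding the computed hit threshold, cut at about 13% in these data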;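 also: light from luciferase halves that rejoin when HNF4 fusion proteins dimerize; 0% = DMSO only wells and the 100% control is not given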
Target sequence (P41235 whole entry, looked up, the tested form may be a part): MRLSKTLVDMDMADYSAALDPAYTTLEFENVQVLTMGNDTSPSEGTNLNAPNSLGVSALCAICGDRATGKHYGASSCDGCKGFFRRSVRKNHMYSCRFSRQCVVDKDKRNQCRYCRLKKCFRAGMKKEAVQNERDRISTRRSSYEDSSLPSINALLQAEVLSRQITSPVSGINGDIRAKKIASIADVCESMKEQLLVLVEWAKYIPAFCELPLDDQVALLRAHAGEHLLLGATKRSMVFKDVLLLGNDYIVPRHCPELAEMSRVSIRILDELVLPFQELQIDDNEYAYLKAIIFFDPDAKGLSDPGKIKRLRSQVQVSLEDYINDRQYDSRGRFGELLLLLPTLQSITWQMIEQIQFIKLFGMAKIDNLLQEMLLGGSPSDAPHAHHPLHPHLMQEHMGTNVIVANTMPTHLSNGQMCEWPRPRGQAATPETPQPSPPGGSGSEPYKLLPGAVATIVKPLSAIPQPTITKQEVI
OPRM1 ag = OPRM1 agonists via beta-arrestin recruitment, confirmation, counter-screen for mouse HTR2A agonist project, cell-based, luminescence, single concentration | shares compounds with HTR2A ag | U2OS OPRM1 beta-arrestin PathHunter; DMSO 0%, DAMGO 9.3 µM 100% | activation, % at 9.3 µM | hit rate 5.3% among 2,300;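 active = mean activation above the mean of DMSO-only wells plus 3 SD, cut at about 0.5% in these data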
m5-HT2A ag conf = mouse HTR2A agonists, beta-arrestin recruitment, confirmation, cell-based, luminescence, CHO-K1 PathHunter, triplicate | activation, % at 7.6 µM | hit rate 19% among 2,300 | shares compounds with HTR2A ag | AID 624381, 2012 | DMSO 0%, 30 µM serotonin 100%;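 active = mean activation across triplicates above the hit threshold derived in the original primary screen, cut at about 15% in these data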
Exocytosis CP01 = inhibitors of lytic granule exocytosis, confirmation, TALL-104 cells, flow cytometry, Cherry Pick01. LAMP-1 externalization; stimulated with PMA plus thapsigargin. shares compounds with Exocytosis inh. inhibition, % at 10 µM. AID 651954, 2012. hit rate 11% among 1,500; in the data active = inhibition above about 60%;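 also: 0% = stimulated vehicle wells and 100% = unstimulated wells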
An asterisk follows results filed as active; i = inactive; x = no result given. A selection: hits, their analogues and other compounds. The true share with any hit is near 2.3%.

SMILES | NTR1 ag | ABHD5-PLIN5 inh | B2AR ag | Exocytosis inh | HTR2A ag | Beta2AR ag CP1 | B2AR FAP counter | others
COc1ccc(-c2cc(C)no2)cc1S(=O)(=O)N1CCOc2ccc(C)cc21 | 0.4 | 1.4 | 2.5 | -3.3 | 1.0 | x | x
CN1CCN(C(=S)c2cn(Cc3ccccc3F)c3ccccc23)CC1 | -1.6 | 8.6 | 1.4 | 1.1 | -9.2 | x | x
CN(Cc1ccccc1F)c1nc(-c2cccnc2)nc2ccccc12 | 9.3 | 5.4 | 79.7* | 100.5* | 2.6 | 52.8* | i | Exocytosis CP01=4.2
COC(=O)Nc1ccc(S(=O)(=O)N2CCC(C(=O)NCc3ccc4c(c3)OCO4)CC2)cc1 | -0.2 | -2.1 | -6.0 | -4.1 | -3.5 | x | x
N#Cc1ccccc1OCC(=O)NC(=O)NC1CCS(=O)(=O)C1 (stereo not drawn) | 0.1 | -4.5 | 4.0 | 5.2 | 13.5 | x | x
CCN(CC)CCCNc1ccc(-c2nnc(-c3ccc(OCC(C)C)cc3)o2)cn1 | 7.1 | 20.2 | 48.1* | 61.6* | -5.0 | 102.4 | i | Exocytosis CP01=94.7*
O=C(C[n+]1cccc(NC(=O)c2ccccc2)c1)c1ccc(NC(=O)c2ccccc2)cc1 | -1.8 | 23.8* | 72.2* | -3.2 | -5.5 | 47.1* | i | ABHD5-PLIN5 conf=14.2;HNF4 split-luc=-2.5
CC1CCN(CCCNC(=O)CCc2nnc3n(CCc4ccccc4)c(=O)c4ccccc4n23)CC1 | -0.4 | 16.2 | 0.8 | 7.6 | -8.3 | x | x
OC(c1cc(C(F)(F)F)nc2c(C(F)(F)F)cccc12)C1CCCCN1 (stereo not drawn) | 9.7 | 4.0 | 35.7 | 4.5 | 31.1* | 98.8 | i | OPRM1 ag=1.3*;m5-HT2A ag conf=14.3
Cn1ccnc1C(=O)Cc1ccc([N+](=O)[O-])cc1 | 0.4 | -8.7 | -0.4 | -0.8 | 2.4 | x | x
CCCC(=O)N(C1CC(C)C(C#N)(C#N)C1(C#N)C#N)N(C)C (stereo not drawn) | 1.8 | 35.7* | 42.5* | 2.5 | -3.0 | 33.6* | i | ABHD5-PLIN5 conf=58.9*;HNF4 split-luc=101.0*
Cc1sc(N/N=C/c2cccs2)nc1-c1ccccc1 | 13.4 | -9.2 | -3.3 | -2.5 | -0.7 | x | x
Cn1nnnc1Sc1ncnc2scc(-c3cc4ccccc4o3)c12 | 33.0 | 29.1* | 53.3* | -2.8 | -8.8 | 57.0* | i | ABHD5-PLIN5 conf=70.9*;HNF4 split-luc=77.3*
CCOC(=O)c1ccc(NC(=O)Cn2nnc(-c3ccccc3)n2)cc1 | -0.1 | -4.0 | 64.5* | 6.2 | 20.6* | 1.2* | i | OPRM1 ag=0.2;m5-HT2A ag conf=2.5

Screening results deposited in PubChem BioAssay by several laboratories.
